Here are results for 26 compounds from PubChem BioAssay (Tox21).

The nature of experiment [1]: qHTS assay to identify small molecule antagonists of the sonic hedgehog signaling (Shh) pathway (AID 1259369). Also: nearly all actives have a fitted effect of over 45% in size. Also: potency is read from the fitted curve at half-maximal effect. An outline of the steps:
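Inhibition of Shh signalling is measured as reduced Gli1-response-element firefly luciferase output in an NIH/3T3-derived stable reporter clone stimulated with conditioned medium for 24hr.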
(In general: Quantitative high-throughput screening tests each substance at several concentrations.)

In experiment [2] the target is Estrogen receptor beta (Homo sapiens) (UniProt Q92731). The experiment in a line: qHTS assay to identify small molecule agonists of the estrogen receptor beta (ER-beta) signaling pathway (AID 1259377; active = well fitted activation curve with a large enough effect in the signal ratio in the repeat runs, not every such curve was filed as active; the % refers to the signal ratio). A digest of the protocol: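 Ratiometric beta-lactamase FRET read-out came after 2 h substrate loading at room temperature. It followed 16 h compound treatment at 37C of GripTite HEK293T cells carrying a UAS-bla reporter, plated in 2% charcoal-stripped FBS medium.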
Estrogen receptor beta (Homo sapiens), sequence (Q92731 whole entry, looked up): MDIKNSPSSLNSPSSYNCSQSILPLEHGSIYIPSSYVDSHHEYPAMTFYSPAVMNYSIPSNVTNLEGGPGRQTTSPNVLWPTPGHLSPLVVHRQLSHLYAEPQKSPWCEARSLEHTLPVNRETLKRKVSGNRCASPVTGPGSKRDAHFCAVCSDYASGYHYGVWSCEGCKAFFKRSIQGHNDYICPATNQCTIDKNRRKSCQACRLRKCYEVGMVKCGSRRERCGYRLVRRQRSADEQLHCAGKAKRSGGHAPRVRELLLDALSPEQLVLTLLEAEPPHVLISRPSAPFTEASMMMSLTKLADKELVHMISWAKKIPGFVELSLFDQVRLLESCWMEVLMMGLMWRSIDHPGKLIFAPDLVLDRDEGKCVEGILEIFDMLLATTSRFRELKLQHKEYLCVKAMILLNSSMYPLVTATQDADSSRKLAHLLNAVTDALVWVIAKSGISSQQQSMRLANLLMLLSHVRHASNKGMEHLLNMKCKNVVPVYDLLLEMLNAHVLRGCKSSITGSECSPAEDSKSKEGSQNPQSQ

For experiment [3] the target is unchanged. In words: qHTS assay to identify small molecule antagonists of the estrogen receptor beta (ER-beta) signaling pathway (AID 1259378; active = well fitted inhibition curve with a large enough effect in the signal ratio in the repeat runs, not every such curve was filed as active; the % refers to the signal ratio). An outline of the steps:
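ER-beta-UAS-bla HEK293T cells in 2% charcoal-stripped FBS medium treated with compound plus 1nM final 17-beta-estradiol for 16 hr at 37C. Beta-lactamase reporter read by FRET substrate fluorescence after 2 hours at room temperature.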

Experiment [4] is described as follows: qHTS assay to identify small molecule agonists of the androgen receptor (AR) signaling pathway in the presence of an antagonist - cell viability counter screen (AID 1259379; active = well fitted curve in the direction sought with a large enough effect in the repeat runs; an effect the other way counts as inactive or inconclusive; also: nearly all actives have a fitted effect of over 25% in size; also: potency is read from the fitted curve at half-maximal effect). An outline of the steps: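 Fluorescence from CellTiter-Fluor, added after 15 hr and read 1 hr later, gave cell viability. Cells were MDA-kb2 exposed to compounds (15 concentrations) in the presence of 3.0uM nilutamide at 37C, 0% CO2.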

A short description of experiment [5]: qHTS assay to identify small molecule agonists of the estrogen receptor beta (ER-beta) signaling pathway - cell viability counter screen (AID 1259380; active = well fitted curve in the direction sought with a large enough effect in the repeat runs; an effect the other way counts as inactive or inconclusive; also: nearly all actives have a fitted effect of over 30% in size). An outline of the steps: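 Same-well viability counter screen. Cells: ER-beta-UAS-bla HEK293T, plated 6 hr before compound, in 2% charcoal-stripped FBS. Compound exposure 16 hr, 37C; viability by CellTiter-Glo luminescence after 30 min at room temperature.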

The target in experiment [6] is Androgen receptor (Homo sapiens) (UniProt P10275). In words: qHTS assay to identify small molecule agonists of the androgen receptor (AR) signaling pathway in the presence of an antagonist (AID 1259381). Also: nearly all actives have a fitted effect of over 15% in size. A digest of the protocol:
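Cells are MDA-kb2 (human breast carcinoma, MMTV-luc, AR/GR responsive). Nilutamide is present at 3.0uM final throughout; compounds are added at 15 concentrations and incubated 16hr at 37C before ONE-Glo luminescence detection.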

Experiment [7] can be described thus: qHTS assay to identify small molecule antagonists of the estrogen receptor beta (ER-beta) signaling pathway - cell viability counter screen (AID 1259382; active = well fitted curve in the direction sought with a large enough effect in the repeat runs; an effect the other way counts as inactive or inconclusive; also: series mostly up to about 92 µM; nearly all actives have a fitted effect of over 55% in size). An outline of the steps: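 Following a 6 hr plating period, HEK293T cells carrying a UAS-driven beta-lactamase reporter under ER-beta control received compounds and 1nM E2 (final). After 16 hr at 37C and 2 hr substrate loading, CellTiter-Glo luminescence indicated viability.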

Experiment [8] has as its target Estrogen receptor (Homo sapiens) (UniProt P03372). In words: qHTS assay to identify small molecule agonists of the estrogen receptor alpha (ER-alpha) signaling pathway in the presence of an antagonist (AID 1259383). Also: top concentration of the series differs between compounds; nearly all actives have a fitted effect of over 15% in size. A digest of the protocol:
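Cells are hormone-deprived for 5 days (charcoal-stripped FBS, no phenol red), plated for 24hr, spiked with 10.0nM ICI-182,780, then dosed at 15 concentrations. After 22hr at 37C, ONE-Glo luminescence reports ERE-luciferase activity.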

A short description of experiment [9]: qHTS assay to identify small molecule agonists or antagonists of the thyroid stimulating hormone receptor (TSHR) signaling pathway - wild type cell line counter screen (AID 1259384). An outline of the steps:
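Wild-type Hek293 cells, 800/well, 18 h at 37C, then compound with Ro20-1724 for 30 min RT. cAMP by HTRF (cAMP-d2/anti-cAMP cryptate), 1 h RT, fluorescence read. 15 concentrations, triplicates.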

Experiment [10] concerns the target Thyrotropin receptor (Homo sapiens) (UniProt P16473). In words: qHTS assay to identify small molecule antagonists of the thyroid stimulating hormone receptor (TSHR) signaling pathway (AID 1259385). Also: nearly all actives have a fitted effect of over 20% in size. An outline of the steps: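 TSHR-HEK293 cells (800/well) plated 18 h, then compounds with Ro20-1724 and TSH at 1.5 ng/mL final, 30 min at room temperature. cAMP quantified by HTRF (cAMP-d2/anti-cAMP-cryptate, 1 h); 15 concentrations in triplicate.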

“And” between values parts separate entries of the source, which are not always exact repeats. Equal values may be shown once. Records with an inconclusive call do not appear. Some structures have more than one record in an assay (separate samples or runs), and their calls can disagree. The source made the active and inactive calls. Unless noted, calls follow the shape of the full dose curve.

Thyrotropin receptor (Homo sapiens), sequence (P16473 whole entry, looked up): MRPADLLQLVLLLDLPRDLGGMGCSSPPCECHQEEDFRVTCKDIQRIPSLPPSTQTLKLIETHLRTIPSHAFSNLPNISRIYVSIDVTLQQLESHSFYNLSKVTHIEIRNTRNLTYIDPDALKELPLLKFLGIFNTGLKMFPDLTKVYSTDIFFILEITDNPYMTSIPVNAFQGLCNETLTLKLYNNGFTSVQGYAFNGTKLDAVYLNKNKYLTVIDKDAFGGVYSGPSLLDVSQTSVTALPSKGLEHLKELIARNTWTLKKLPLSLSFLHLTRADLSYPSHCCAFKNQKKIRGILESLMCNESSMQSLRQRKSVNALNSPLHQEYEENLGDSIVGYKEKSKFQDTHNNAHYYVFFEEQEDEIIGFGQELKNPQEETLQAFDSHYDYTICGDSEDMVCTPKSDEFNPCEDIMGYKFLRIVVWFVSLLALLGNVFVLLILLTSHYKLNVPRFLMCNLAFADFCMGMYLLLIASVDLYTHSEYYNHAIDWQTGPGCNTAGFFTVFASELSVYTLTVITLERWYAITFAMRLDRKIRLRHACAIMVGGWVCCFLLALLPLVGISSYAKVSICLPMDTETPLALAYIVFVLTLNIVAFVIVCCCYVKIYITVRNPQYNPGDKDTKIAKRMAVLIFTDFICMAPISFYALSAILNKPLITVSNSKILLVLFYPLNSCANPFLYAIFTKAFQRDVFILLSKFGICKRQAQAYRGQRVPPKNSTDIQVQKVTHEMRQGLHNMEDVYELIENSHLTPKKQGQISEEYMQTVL
Androgen receptor (Homo sapiens), sequence (P10275 whole entry, looked up): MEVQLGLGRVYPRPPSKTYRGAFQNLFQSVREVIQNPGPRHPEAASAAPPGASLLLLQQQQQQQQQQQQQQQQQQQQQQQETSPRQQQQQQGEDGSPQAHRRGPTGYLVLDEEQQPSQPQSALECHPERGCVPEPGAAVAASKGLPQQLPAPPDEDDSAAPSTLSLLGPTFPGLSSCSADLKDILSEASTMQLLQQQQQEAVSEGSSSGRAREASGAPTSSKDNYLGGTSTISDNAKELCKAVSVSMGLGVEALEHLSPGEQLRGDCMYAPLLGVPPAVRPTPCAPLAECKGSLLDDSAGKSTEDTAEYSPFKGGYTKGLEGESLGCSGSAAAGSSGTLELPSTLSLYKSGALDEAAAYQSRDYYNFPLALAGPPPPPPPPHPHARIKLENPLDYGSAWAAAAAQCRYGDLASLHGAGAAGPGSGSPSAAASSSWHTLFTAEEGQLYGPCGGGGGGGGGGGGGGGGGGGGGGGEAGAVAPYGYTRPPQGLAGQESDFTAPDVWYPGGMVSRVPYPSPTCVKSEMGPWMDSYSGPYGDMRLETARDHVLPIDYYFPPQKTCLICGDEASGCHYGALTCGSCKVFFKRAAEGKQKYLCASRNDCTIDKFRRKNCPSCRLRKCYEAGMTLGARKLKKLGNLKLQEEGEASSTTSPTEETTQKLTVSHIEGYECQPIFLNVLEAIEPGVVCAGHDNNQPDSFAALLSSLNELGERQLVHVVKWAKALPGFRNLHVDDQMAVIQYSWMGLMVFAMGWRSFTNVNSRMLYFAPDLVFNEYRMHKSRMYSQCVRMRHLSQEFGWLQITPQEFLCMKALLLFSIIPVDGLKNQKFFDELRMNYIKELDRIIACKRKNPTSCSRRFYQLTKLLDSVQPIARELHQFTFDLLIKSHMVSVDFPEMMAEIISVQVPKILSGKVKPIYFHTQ
Estrogen receptor (Homo sapiens), sequence (P03372 whole entry, looked up): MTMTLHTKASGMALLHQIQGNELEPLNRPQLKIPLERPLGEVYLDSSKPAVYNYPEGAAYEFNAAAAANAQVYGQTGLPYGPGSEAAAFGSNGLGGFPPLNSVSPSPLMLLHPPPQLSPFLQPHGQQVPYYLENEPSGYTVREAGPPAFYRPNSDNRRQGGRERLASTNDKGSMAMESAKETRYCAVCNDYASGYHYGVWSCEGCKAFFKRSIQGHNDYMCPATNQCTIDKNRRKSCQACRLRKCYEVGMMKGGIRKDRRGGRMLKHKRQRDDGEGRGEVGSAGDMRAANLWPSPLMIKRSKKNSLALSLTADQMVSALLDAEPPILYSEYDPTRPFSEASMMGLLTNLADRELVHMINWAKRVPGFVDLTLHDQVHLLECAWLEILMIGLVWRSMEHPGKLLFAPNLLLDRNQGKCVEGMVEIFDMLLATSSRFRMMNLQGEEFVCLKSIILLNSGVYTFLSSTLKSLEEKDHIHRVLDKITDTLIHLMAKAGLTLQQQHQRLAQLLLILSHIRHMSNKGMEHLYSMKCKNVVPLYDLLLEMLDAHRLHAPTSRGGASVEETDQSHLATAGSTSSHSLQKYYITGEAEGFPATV

Consider `CC(=O)CC(C)(C)O`, for which the Potency entry in experiment [1], in experiment [2], in experiment [3], in experiment [4], in experiment [5] and in experiment [6] was “inactive” each time. Besides, in experiment [8], the Potency entry was “inactive”. The result in [7], in [9] and in [10] was inactive.

Turning to `CN(C)CCOC(=O)COc1ccc(Cl)cc1`, the Potency entry in [1], in [2], in experiment [3], in [4] and in experiment [5] was “inactive” in each case. Also, the result in experiment [7] and in [9] was inactive.

As for `CCCCCCCCCCN`, the Potency result in experiment [1], in experiment [2], in [3], in experiment [4] and in [5] was “inactive” each time. For the same compound, the result in experiment [7] and in experiment [9] was inactive.

For the compound `OCc1ccccc1`, the Potency result in [1], in experiment [2], in experiment [3], in experiment [4], in experiment [5] and in experiment [6] was “inactive” throughout. Besides, the call in experiment [7] and in experiment [10] was inactive.

Take `CSc1ccc(Cl)cc1`: the Potency result in experiment [1], in experiment [2], in experiment [3], in experiment [4] and in [6] was “inactive” in each case. The compound was called inactive in experiment [7] and in experiment [9].

As to `CC(=O)OCc1ccco1`, in [1], the Potency was 1.53 µM (active) and inactive. For the same compound, the Potency entry in experiment [2], in experiment [3] and in experiment [4] was “inactive” each time. Besides, the result in experiment [7] was inactive.

Take `Nc1ccc(Cl)c(N)c1`: the Potency entry in [1], in experiment [2], in experiment [3], in experiment [4] and in experiment [5] was “inactive” each time. Moreover, the call in [7] and in [10] was inactive.

Turning to `Cc1ccc(C(C)C)c(O)c1`, the Potency result in experiment [1], in [2], in experiment [3], in [4] and in experiment [8] was “inactive” in each case. Further, in [7], the compound was classed as inactive.

On to `C=C(C)[C@H]1CC=C(C)C(=O)C1`, for which the Potency entry in experiment [1], in [2], in experiment [3] and in [4] was “inactive” throughout. Besides, the compound was classed as inactive in [7], in experiment [9] and in experiment [10].

`CC1(C)OC[C@@H]2O[C@@]3(C(=O)O)OC(C)(C)O[C@H]3[C@@H]2O1`: the Potency entry in experiment [1], in experiment [2], in experiment [3], in experiment [4] and in experiment [5] was “inactive” each time. Also, the result in experiment [7], in [9] and in [10] was inactive.

Regarding `CC(CCO)CC(C)(C)C` (stereo not drawn), the Potency result in experiment [1], in [2], in experiment [3], in experiment [4], in experiment [5] and in [6] was “inactive” throughout. Besides, the Potency result in experiment [8] was “inactive”. For the same compound, the compound was called inactive in experiment [7], in experiment [9] and in experiment [10].

As to `CCCCCC(=O)O`, the Potency entry in [1], in experiment [2], in [3], in experiment [4] and in experiment [6] was “inactive” throughout. Besides, the compound was called inactive in [7], in experiment [9] and in [10].

Turning to `CC(=O)Oc1ccc(C)cc1`, the Potency entry in [1], in [2], in experiment [3], in [4], in [5] and in [6] was “inactive” throughout. Further, in [7], the compound was called inactive.

Consider `CC(C)CC(=O)CC(C)CC(C)C` (stereo not drawn), for which the Potency result in experiment [2], in experiment [3], in [4], in [5] and in [6] was “inactive” each time. The compound was classed as inactive in experiment [7], in [9] and in experiment [10].

Consider `CCNc1cccc(C)c1`, for which the Potency entry in experiment [1], in experiment [4] and in [5] was “inactive” each time. Besides, the call in [7] and in experiment [10] was inactive.

On to `OCc1cccc(Oc2ccccc2)c1`, for which the Potency entry in experiment [1], in experiment [3], in [4] and in [6] was “inactive” each time. In [7], the compound was classed as inactive.

For the compound `CCO[Si](CCCN)(OCC)OCC`, the Potency result in experiment [1], in experiment [4] and in experiment [5] was “inactive” throughout. Also, the outcome in [7], in experiment [9] and in [10] was inactive.

For `COCCCN`, the Potency entry in experiment [1], in [4], in [5] and in experiment [8] was “inactive” throughout. The compound was classed as inactive in [7] and in experiment [10].

Consider `Cc1ccc2ncccc2c1`, for which the Potency entry in [1], in [4], in [5] and in [8] was “inactive” in each case. The result in experiment [7], in [9] and in experiment [10] was inactive.

As for `O=S(=O)(O)c1ccccc1`, the Potency entry in experiment [1], in experiment [4] and in experiment [5] was “inactive” each time. The compound was called inactive in [7], in experiment [9] and in experiment [10].

As for `C=CCCCCCCCCC(=O)O`, the Potency entry in experiment [1], in experiment [2] and in experiment [4] was “inactive” in each case. Moreover, the outcome in experiment [7], in experiment [9] and in experiment [10] was inactive.

In the case of `O=C(O)c1cc2ccccc2cc1O`, the Potency result in experiment [1], in [4], in [5], in [6] and in experiment [8] was “inactive” each time. Further, the compound was called inactive in experiment [7] and in experiment [9].

With `O=S(=O)(O)c1ccc(N=Nc2c(O)ccc3cc(S(=O)(=O)O)ccc23)cc1`, the Potency result in experiment [1], in experiment [5] and in [8] was “inactive” in each case. The Potency in experiment [4] was 54.7 µM (active) and 30.6 µM (active). Moreover, in [7], the result was inactive.

Turning to `COC(=O)c1cccnc1`, the Potency entry in experiment [1], in experiment [4] and in [6] was “inactive” throughout. The result in [7] was inactive.

In the case of `C=C(C)CNCC`, the Potency result in [1], in [4] and in experiment [5] was “inactive” throughout. For the same compound, the compound was classed as inactive in experiment [7].

Regarding `CC(C)c1cccc(C(C)C)c1`, the Potency result in experiment [1], in [4], in experiment [5] and in [8] was “inactive” each time. The result in [7], in experiment [9] and in [10] was inactive.
